The supplement of paper PMC11001985
Unmarked numbers belong to inactive results.

Compound: C#CCNC(=O)CCSSCCC(=O)NCCc1ccc(C=O)c(C=O)c1
Assay: lysine labeling ratio R10:1 (500 µM / 50 µM probe), SILAC-ABPP in living cells; higher = lower intrinsic lysine reactivity toward the probe, active = 2 or less
Settings: HeLa; probe concentrations 500 vs 50 µM
Outline: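 Each lysine carries an R value: the filtered median of MS1 peptide ratios of high probe to low probe, with the median then taken over forward and reverse replicates. These came from living SILAC light and heavy HeLa cells in PBS at room temperature labelled with an alkyne-tagged, disulfide-linked lysine probe at 500 µM or 50 µM, in forward and reverse swaps. The lysates were mixed, clicked to biotin-azide, trypsin-digested, captured on neutravidin, released by DTT, alkylated and run by LC-MS/MS on a TIMS-TOF Pro. The highest value allowed is 20.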

UniProt Q05682, sequence (Q05682 whole entry): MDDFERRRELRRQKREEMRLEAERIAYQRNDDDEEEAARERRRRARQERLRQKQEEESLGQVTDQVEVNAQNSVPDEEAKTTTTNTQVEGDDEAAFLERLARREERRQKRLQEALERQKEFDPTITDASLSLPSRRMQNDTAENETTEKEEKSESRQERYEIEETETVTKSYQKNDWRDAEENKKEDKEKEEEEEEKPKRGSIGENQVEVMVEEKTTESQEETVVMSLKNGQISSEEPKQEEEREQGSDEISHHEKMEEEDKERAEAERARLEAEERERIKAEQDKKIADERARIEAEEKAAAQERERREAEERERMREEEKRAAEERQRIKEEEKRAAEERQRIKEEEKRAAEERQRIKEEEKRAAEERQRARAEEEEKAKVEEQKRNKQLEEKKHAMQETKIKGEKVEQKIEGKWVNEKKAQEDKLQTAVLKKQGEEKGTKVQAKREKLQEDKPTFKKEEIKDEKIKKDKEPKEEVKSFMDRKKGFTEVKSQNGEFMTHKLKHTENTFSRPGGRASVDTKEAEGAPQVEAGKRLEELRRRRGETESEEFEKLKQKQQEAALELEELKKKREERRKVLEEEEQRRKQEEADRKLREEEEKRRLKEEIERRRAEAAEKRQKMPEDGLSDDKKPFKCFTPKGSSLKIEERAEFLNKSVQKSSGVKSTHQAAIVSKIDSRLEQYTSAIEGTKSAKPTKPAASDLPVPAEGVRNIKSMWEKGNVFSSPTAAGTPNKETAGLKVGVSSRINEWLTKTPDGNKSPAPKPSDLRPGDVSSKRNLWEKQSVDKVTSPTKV
UniProt P15151, sequence (P15151 whole entry): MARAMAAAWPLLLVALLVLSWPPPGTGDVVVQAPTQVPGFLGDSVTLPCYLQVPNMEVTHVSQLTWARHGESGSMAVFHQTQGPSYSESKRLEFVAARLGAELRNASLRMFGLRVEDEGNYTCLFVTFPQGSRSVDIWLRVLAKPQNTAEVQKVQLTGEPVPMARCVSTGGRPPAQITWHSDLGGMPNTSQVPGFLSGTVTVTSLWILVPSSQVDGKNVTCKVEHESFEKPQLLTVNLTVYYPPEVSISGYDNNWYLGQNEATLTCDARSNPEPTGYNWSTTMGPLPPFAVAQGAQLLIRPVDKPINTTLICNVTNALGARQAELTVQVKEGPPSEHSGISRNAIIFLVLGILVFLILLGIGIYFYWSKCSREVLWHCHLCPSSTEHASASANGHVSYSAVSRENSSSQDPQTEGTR
UniProt Q14697, sequence (Q14697 whole entry): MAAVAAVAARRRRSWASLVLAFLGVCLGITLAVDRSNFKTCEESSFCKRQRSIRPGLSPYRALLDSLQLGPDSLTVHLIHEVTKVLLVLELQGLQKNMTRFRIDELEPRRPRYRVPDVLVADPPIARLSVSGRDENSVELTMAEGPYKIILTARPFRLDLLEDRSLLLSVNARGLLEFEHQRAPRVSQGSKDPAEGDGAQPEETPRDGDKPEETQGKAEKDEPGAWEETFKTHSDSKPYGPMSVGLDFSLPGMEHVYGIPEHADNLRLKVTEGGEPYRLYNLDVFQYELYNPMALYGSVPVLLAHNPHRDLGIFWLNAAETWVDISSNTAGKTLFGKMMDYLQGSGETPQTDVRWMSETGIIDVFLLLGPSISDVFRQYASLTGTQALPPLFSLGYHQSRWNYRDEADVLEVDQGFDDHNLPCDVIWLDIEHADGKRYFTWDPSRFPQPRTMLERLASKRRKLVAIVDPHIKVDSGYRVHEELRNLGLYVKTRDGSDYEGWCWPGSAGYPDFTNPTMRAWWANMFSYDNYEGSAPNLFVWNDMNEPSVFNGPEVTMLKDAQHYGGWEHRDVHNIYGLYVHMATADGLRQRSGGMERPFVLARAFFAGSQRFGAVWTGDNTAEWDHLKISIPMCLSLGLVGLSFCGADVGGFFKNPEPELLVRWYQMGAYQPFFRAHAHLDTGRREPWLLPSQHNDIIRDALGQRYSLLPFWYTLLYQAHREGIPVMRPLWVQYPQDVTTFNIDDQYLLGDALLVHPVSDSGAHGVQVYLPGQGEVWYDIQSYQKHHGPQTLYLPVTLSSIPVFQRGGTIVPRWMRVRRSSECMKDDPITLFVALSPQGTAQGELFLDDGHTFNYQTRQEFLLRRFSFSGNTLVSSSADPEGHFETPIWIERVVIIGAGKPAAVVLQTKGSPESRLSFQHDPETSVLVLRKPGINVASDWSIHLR
UniProt P21926, sequence (P21926 whole entry): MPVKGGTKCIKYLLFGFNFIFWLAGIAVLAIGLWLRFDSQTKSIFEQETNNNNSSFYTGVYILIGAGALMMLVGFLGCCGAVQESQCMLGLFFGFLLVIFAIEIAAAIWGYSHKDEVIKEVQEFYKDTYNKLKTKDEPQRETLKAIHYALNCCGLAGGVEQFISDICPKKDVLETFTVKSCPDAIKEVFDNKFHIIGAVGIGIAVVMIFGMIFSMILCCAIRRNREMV
UniProt Q7Z3B1, sequence (Q7Z3B1 whole entry, looked up): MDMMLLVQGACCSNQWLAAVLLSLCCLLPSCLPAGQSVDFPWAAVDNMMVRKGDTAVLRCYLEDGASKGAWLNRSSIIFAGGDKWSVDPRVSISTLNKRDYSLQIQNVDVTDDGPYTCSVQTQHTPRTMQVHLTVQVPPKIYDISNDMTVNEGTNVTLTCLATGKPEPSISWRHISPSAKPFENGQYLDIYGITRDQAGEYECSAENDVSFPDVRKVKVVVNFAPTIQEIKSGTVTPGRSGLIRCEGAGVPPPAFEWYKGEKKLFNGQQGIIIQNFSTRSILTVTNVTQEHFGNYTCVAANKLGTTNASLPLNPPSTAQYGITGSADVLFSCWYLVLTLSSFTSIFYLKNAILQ
UniProt P07237, sequence (P07237 whole entry, looked up): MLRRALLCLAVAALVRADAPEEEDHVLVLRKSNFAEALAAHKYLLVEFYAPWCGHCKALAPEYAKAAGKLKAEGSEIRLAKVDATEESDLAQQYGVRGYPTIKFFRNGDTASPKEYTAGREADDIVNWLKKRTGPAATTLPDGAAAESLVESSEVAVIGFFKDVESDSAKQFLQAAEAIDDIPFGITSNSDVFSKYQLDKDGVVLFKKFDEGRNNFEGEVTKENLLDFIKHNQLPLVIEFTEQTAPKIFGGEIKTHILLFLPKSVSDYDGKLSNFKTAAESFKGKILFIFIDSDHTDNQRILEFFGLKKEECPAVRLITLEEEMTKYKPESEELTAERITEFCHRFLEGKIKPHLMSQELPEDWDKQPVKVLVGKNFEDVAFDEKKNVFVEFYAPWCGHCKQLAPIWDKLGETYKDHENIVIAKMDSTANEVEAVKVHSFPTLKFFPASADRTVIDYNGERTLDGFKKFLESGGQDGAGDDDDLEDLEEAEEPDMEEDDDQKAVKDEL
UniProt Q8WWI1, sequence (Q8WWI1 whole entry): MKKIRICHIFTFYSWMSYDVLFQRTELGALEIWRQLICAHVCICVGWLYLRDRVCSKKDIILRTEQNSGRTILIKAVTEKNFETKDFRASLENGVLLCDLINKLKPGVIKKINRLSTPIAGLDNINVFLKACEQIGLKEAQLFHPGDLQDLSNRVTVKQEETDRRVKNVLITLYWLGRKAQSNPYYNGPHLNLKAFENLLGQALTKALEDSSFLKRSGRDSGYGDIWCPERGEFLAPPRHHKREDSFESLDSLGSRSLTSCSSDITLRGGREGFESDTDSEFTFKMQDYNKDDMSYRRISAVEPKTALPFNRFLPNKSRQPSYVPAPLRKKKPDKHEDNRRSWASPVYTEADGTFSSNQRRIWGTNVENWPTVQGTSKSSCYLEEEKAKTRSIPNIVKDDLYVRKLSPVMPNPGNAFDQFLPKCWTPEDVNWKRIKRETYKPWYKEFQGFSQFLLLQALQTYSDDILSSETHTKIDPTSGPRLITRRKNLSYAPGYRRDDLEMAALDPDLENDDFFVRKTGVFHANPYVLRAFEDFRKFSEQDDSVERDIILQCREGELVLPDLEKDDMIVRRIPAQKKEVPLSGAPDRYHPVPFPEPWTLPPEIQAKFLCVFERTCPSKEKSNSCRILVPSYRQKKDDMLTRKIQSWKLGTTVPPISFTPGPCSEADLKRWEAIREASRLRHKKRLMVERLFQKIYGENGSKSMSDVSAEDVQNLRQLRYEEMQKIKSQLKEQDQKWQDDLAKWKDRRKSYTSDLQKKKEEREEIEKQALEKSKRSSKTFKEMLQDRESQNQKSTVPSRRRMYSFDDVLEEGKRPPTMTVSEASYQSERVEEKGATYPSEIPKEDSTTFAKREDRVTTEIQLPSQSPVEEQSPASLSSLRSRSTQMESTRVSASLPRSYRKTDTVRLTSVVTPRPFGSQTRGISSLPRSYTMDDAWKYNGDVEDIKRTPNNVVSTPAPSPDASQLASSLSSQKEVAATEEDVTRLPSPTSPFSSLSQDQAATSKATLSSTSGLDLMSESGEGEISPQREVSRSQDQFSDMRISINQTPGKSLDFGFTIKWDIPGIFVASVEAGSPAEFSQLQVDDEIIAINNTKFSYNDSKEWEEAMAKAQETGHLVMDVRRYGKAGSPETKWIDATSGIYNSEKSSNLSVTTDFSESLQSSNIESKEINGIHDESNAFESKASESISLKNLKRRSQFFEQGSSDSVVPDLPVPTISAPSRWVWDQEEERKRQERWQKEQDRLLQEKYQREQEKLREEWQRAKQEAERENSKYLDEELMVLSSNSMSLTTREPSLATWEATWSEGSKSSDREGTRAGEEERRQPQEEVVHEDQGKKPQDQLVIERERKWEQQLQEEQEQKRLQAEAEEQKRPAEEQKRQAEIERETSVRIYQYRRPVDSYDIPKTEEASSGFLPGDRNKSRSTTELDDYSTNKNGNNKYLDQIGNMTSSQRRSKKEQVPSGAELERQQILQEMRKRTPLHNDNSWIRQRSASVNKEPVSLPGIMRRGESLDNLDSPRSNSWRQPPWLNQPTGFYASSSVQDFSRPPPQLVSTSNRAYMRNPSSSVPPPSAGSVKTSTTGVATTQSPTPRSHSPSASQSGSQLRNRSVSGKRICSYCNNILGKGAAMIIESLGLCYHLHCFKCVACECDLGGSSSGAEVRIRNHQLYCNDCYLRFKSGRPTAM

Target	lysine labeling ratio R10:1
FOLR1 (lysine site: K44) (UniProt P15328)	1.8 (active)
ARPC3 (lysine site: K29) (UniProt O15145)	1.49 (active)
UniProt P60866 (lysine site: K59)	2.02
WDR1 (lysine site: K81) (UniProt O75083)	0.967 (active)
UniProt Q9NYQ6 (lysine site: K324)	0.873 (active)
TSPAN6 (lysine site: K146) (UniProt O43657)	1.28 (active)
GPC1 (lysine site: K358) (UniProt P35052)	1.32 (active)
GANAB (lysine site: K48) (UniProt Q14697)	3.47
PDCD6IP (lysine site: K48) (UniProt Q8WUM4)	2.93
PDIA3 (lysine site: K362) (UniProt P30101)	2.15
NEGR1 (lysine site: K52) (UniProt Q7Z3B1)	4.69
VIM (lysine site: K188) (UniProt P08670)	11.1
ITGA6 (lysine site: K404) (UniProt P23229)	6.64
LMO7 (lysine site: K1496) (UniProt Q8WWI1)	2.11
PVR (lysine site: K90) (UniProt P15151)	3.33
WNT5A (lysine site: K283) (UniProt P41221)	3.04
PA2G4 (lysine site: K22) (UniProt Q9UQ80)	0.568 (active)

Target	lysine labeling ratio R10:1
MYH9 (lysine site: K1638) (UniProt P35579)	3.09
MSN (lysine site: K151) (UniProt P26038)	2.26
UniProt P62805 (lysine site: K32)	7.5
CD9 (lysine site: K131) (UniProt P21926)	7.57
JUP (lysine site: K656) (UniProt P14923)	0.972 (active)
SEMA3C (lysine site: K247) (UniProt Q99985)	4.79
F2 (lysine site: K599) (UniProt P00734)	6.29
TAGLN2 (lysine site: K171) (UniProt P37802)	8.2
P4HB (lysine site: K309) (UniProt P07237)	1.42 (active)
UniProt P62249 (lysine site: K4)	5.53
CALD1 (lysine site: K119) (UniProt Q05682)	2.67
PRDX1 (lysine site: K109) (UniProt Q06830)	2.64
CALD1 (lysine site: K577) (UniProt Q05682)	1.1 (active)
RPL3 (lysine site: K373) (UniProt P39023)	2.31
HSPA8 (lysine site: K512) (UniProt P11142)	7.92
TFRC (lysine site: K672) (UniProt P02786)	3
SRI (lysine site: K146) (UniProt P30626)	4.33
